gsp antag = qHTS for Antagonists of gsp, the Etiologic Mutation Responsible for Fibrous Dysplasia/McCune-Albright Syndrome: qHTS. gsp-mutant cells, cAMP HTRF, 30 min. Potency, µM (top dose mostly 76.9 µM), without a hit: top-dose activity change, negative = inhibition, hits mostly inhibitors. actives 0.4% (n = 340,000). AID 624288, 2012; calls by dose curve; cell line not stated here;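 further: intracellular cAMP measured with PDE inhibitor Ro 20-1724 present during compound exposure; potency means the concentration at half of the fitted maximal effect; on the % scale 0 is the no-effect control and ±100 the full control effect; nearly all actives have a fitted effect of over 65% in size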
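Cells, 2000/well, grown 16–24 h in DMEM 10% FBS with 0.5 mg/ml G418, then compounds plus […] (300 uM addition stock), 30 min at 37C. cAMP read by HTRF (cAMP-d2 and anti-cAMP antibody-K in lysis buffer) after 30 min RT.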
ASM inhibitor = Inhibitors of Secretory Acid Sphingomyelinase (S-ASM): qHTS; AID 504937, 2011; actives 0.006% (n = 340,000); placental ASM, HMU-PC fluorogenic substrate, 60 min; Potency, µM (series often up to 57.5 µM), for inactives: top-dose activity change, negative = inhibition, usual class: inhibitors; Sphingomyelin phosphodiesterase (Homo sapiens), P17405; active means well fitted inhibition curve with a large enough effect; inconclusive means small, poorly fitted or top-dose-only effect; inactive means no such curve, though single readings can be large or run the other way; further: potency means the concentration at half of the fitted maximal effect
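Human placenta-derived ASM preincubated with compound 10 min at room temperature, then reacted with 9 uM (final) fluorogenic HMU-PC substrate for 60 min at 37 C. Stop solution raises pH to 10; fluorescence read at Ex 386/Em 447 nm.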
gsp agonist = qHTS for Agonist of gsp, the Etiologic Mutation Responsible for Fibrous Dysplasia/McCune-Albright Syndrome: qHTS; gsp mutant cells, cAMP HTRF, 30 min; Potency, µM (highest dose often 76.9 µM), for the others: top-dose activation (cAMP increase), actives largely listed as activators; actives 0.13% (n = 340,000); active means well fitted activation curve with a large enough effect; inconclusive means small, poorly fitted or top-dose-only effect, or another doubt; inactive means no such curve, though single readings can be large or run the other way; cell line not stated here;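 further: phosphodiesterase inhibitor Ro 20-1724 added with compounds to block cAMP breakdown; potency means the concentration at half of the fitted maximal effect; nearly all actives have a fitted effect of over 60% in size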
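Cells stably selected in G418 were plated at 2000/well, grown 16-24 hr, then given compounds in DMSO with the PDE inhibitor […] (300 uM solution added) for 30 min at 37C; cAMP was read by HTRF.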
TSHR antag = Antagonists of the Thyroid Stimulating Hormone Receptor: HTS campaign | AID 504810, 2011 | actives 0.2% (n = 330,000) | TSHR-expressing cells, TSH-stimulated cAMP HTRF, 2 h; hits give low values | activity change, negative = inhibition, % at 11.5 µM;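 active means activity change below a set negative limit, meaning inhibition stronger than a set level, cut at about -70% in these data; inconclusive means activity change between two set negative limits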; further: on the % scale 0 is the no-effect control and ±100 the full control effect
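Cell-based HTRF cAMP assay; TSHR cells + compound, TSH EC80 (4nM final), 2 h, 37 deg C. Lysis with anti-cAMP cryptate and cAMP-d2, 30 min RT, read 665/620 nm.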
An asterisk follows results filed as active; u = inconclusive; x = no result shown; [ ] = remark or other dose. This is a sample that favours compounds with a hit; in the whole collection about 0.63% have one here.

SMILES	gsp antag	ASM inhibitor	gsp agonist	TSHR antag
COc1ccc(-[n+]2c(-c3ccccc3)cc(-c3ccccc3)cc2-c2ccccc2)cc1	-20%	-2%	x	-29
CN(N=O)c1ccc(O)c(O)c1	x	x	x	-13
CN(CC(=O)Nc1cccc(F)c1)CC(=O)Nc1cccc(S(=O)(=O)N(C)c2ccccc2)c1	50µM*	-12%	-1%[15.4 µM]	x
O=C1NC(=O)N(Cc2ccc(F)cc2)C(=O)/C1=C\c1ccc(N2CCCC2)cc1	3%	-4%	-6%[15.4 µM]	3
CCS(=O)(=O)Nc1ccc(C2=NN(C(=O)c3ccco3)C(c3ccc(Cl)o3)C2)cc1 (stereo unspecified)	u	-3%	-15%[15.4 µM]	-5
N#CC(C#N)=NNc1ccc([N+](=O)[O-])cc1	50µM*	-20%	-19%	-76*
Oc1ccc(-[n+]2c(-c3ccccc3)cc(-c3ccccc3)cc2-c2ccccc2)cc1	50µM*	-10%	x	-48
C[C@@H]1O[C@@H](O[C@@H]2C=C3CC[C@@H]4C(CC[C@]5(C)[C@@H](c6ccc(=O)oc6)CC[C@]45O)[C@@]3(C)CC2)[C@H](O)[C@H](O)[C@H]1O (stereo partly specified)	4%	-5%	x	-78*
